# Screens from PubChem BioAssay.
# This is a sample that favours compounds with a hit; in the whole collection about 5.6% have one here.
# VP16 counter: counter-screen for ROR gamma inhibitors: Gal4-VP16 reporter; AID 2546; hit rate 3.5% among 310,000; Potency, µM (doses to about 53.6 µM), inactives show top-dose activity, negative = inhibition, hits mostly inhibitors; Drosophila S2 Gal4-VP16 UAS-luciferase, luminescence, 20 h;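 note: Gal4-VP16 expression switched on by copper sulfate through the metallothionein promoter; potency is the fitted concentration of half-maximal effect; nearly all actives have a fitted effect of over 50% in size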
# Six1-Eya2 inh: Six1/Eya2 interaction inhibition. hit rate 0.56% among 360,000. activity change, % (test concentration not listed). AlphaScreen GST-Six1/His-Eya2 binding, biochemical; hits give low values. AID 651725; in the data active = activity change below about -65%; inconclusive = mostly about -30% to -63%
#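 AlphaScreen luminescence read after one hour at 37 °C in darkness. Pin-transferred compounds met GST-Six1 and His-Eya2 protein (5X stock 250 nM/500 nM) plus glutathione donor and Ni-chelate acceptor beads (5X, 50 ug/mL).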
# RORg inh: ROR gamma (mouse) transcription inhibition; P51450; AID 2551; Drosophila S2 Gal4-RORgamma UAS-luciferase reporter, 20 h; hit rate 5.4% among 310,000; Potency, µM (top dose mostly 53.6 µM), for the others: top-dose activity change, negative = inhibition, hits mostly inhibitors; note: potency is the fitted concentration of half-maximal effect; nearly all actives have a fitted effect of over 60% in size
#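 ROR gamma transcriptional activity was tracked as Gal4-UAS luciferase output in stably transfected Drosophila Schneider cells, with compound added 1 hr before 700 uM copper sulfate induction and a 20 hr ambient-temperature incubation.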
# CtBP-E1A inh: CtBP/E1A binding inhibition; AID 651724; AlphaScreen GST-E1A/His-CtBP binding, 1536-well; hits give low values; activity change, % (concentration not given with the values); hit rate 0.49% among 340,000; in the data active = activity change below about -65%; inconclusive = mostly about -30% to -63%
#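 In 5 uL wells, 23 nL compound meets equimolar GST-E1A and His-CtBP (5X stock 125 nM each) for 2 h, 37 °C. Beads (5X, 50 ug/mL) then 1 h, 37 °C, dark.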
# PKM2 activator: increases activity of human pyruvate kinase M2; P14618; purified PKM2, Kinase-Glo ATP luminescence, activation; response scale: 0% is enzyme alone, no compound; Potency, µM (titrated, usually from 57.5 µM), for the others: at the highest dose activation, usual class: activators; hit rate 0.34% among 260,000; AID 1631; note: potency is the fitted concentration of half-maximal effect; nearly all actives have a fitted effect of over 55% in size
# Target sequence (P14618 whole entry, looked up): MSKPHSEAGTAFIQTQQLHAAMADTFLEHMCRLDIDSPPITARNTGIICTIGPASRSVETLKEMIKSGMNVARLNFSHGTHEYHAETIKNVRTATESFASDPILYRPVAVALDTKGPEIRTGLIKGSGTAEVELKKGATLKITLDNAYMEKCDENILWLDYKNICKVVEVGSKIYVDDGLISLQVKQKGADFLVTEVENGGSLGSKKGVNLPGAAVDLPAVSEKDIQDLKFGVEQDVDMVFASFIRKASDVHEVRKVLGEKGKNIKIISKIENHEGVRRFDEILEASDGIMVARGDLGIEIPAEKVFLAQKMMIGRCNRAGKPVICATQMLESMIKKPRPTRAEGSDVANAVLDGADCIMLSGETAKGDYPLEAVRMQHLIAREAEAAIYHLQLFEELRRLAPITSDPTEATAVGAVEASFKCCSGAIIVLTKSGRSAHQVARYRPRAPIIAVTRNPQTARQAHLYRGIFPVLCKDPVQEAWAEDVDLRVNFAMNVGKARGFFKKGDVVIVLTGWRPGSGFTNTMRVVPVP
#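 hPK-M2, >95% pure; 0.1 mM ADP / 0.5 mM PEP final; imidazole pH7.2 buffer w/ 7 mM MgCl2, 50 mM KCl; 1 h RT; Kinase-Glo lum. Intermediate enzyme activity for dual inhibitor/activator qHTS.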
# * hit, by the source's call; u = inconclusive; x = no result given; [ ] = another dose, or the depositor's remark. Unless noted, calls come from the whole dose curve; as a rule, active = well fitted curve in the direction sought with a large enough effect; inconclusive = small, poorly fitted or top-dose-only effect, or another doubt; inactive = no such curve, though single readings can be large; an effect the other way counts as inactive or inconclusive. % is set by controls: 0 for no effect and ±100 for the full control effect.
SMILES,VP16 counter,Six1-Eya2 inh,RORg inh,CtBP-E1A inh,PKM2 activator
Cc1ccc(/C=N/NC(=O)C(C)Oc2cccc3ccccc23)o1 (stereo not drawn),u,1.4,15.8µM*,-3.8,16.7%
CCOC(=O)[C@]12CCCC=C1N(CCC1=CCCCC1)C(=O)[C@H](CC(=O)NCc1ccccc1)C2,x,-5.2,x,-2.9,x
CCOc1ccc(NC(C)c2cc(Cl)ccc2O)cc1 (stereo not drawn),-17.2%,-28.5,-9.5%,-20.2,1.2%
Nc1nc2ccc(C(=O)NCCOC(=O)C3CCCCC3)cc2s1,4.2%,-77.1*,-20.4%,x,1.7%
CCOc1ccc(-c2c[n+]3c(n2-c2ccccc2)CCCCC3)cc1,3.55µM*,2.5,u,-3.8,-3.0%
COCCn1c(=O)[nH]c2cc(C(=O)Nc3cccc(C(C)=O)c3)ccc2c1=O,-1.4%,-18.4,-24.5%,0.0,0.4%
COc1cccc(-c2csc(N3CCN(C(=S)Nc4ccccc4OC)CC3)n2)c1,u,-16.9,7.94µM*,6.2,2.7%
CC(C)CC(=O)NC(NC(=S)Nc1sc2c(c1C#N)CCCC2)C(Cl)(Cl)Cl (stereo not drawn),u,-8.5,10µM*,-8.5,-4.7%
CCOC(=O)C(C)On1c(-n2nc(C)cc2C)nc2ccccc2c1=O (stereo not drawn),6.31µM*,3.1,2.51µM*,2.9,x
CCN(CC)S(=O)(=O)c1ccc(NC(=S)NC(=O)C(C)C)cc1,u,0.0,12.6µM*,-1.6,1.0%
COc1cccc(-c2c(C(=O)N/N=C(\C)c3ccc(Cl)s3)nnn2-c2nonc2N)c1,10µM*,0.1,-2.4%,-12.3,x
COc1cc(/C=N/NC(=O)C(=O)NCC2CCCO2)cc(Cl)c1O (stereo not drawn),-0.8%,-2.0,11.8%,0.3,-2.6%
C=CCOC(=O)NC(c1ccc(F)c(F)c1)C(C(=O)CCl)C(=O)OC (stereo not drawn),10.3%,x,u,x,x
Cc1cc(C(=O)CCl)c(C)n1CCc1ccc(Cl)cc1,u,-10.3,12.6µM*,-15.9,-0.3%
CCOc1ccc(C(=O)NC(=S)Nc2cccnc2)cc1[N+](=O)[O-],-7.0%,4.6,14.1µM*,0.5,-8.0%
CC1=CN(S(=O)(=O)c2ccc(C)cc2)C[C@@H]2c3ccccc3N(S(=O)(=O)c3ccc(C)cc3)[C@H]12,x,-2.7,x,2.7,x
CCCn1c(N)c(C(=O)CSc2nc(C)cs2)c(=O)n(C)c1=O,-3.2%,-0.7,u,-11.3,15.8µM*
O=C(N/N=C/c1ccc(N2CCCCC2)o1)C(O)(c1ccccc1)c1ccccc1,12.6µM*,x,11.2µM*,x,13.2%
CN(CCc1ccccn1)C(=S)NC(=O)c1ccco1,u,3.5,14.1µM*,15.5,0.4%
CCSc1ccc(-c2cccc([N+](=O)[O-])c2)nn1,-1.2%,-7.5,35.7%,3.8,-4.7%
Cc1ccc(C(=O)NNC(=S)Nc2cccc3ccccc23)s1,-14.3%,-9.2,0.794µM*,-12.7,-7.0%
Cc1ccc(SCCNC(=S)Nc2ccccc2)cc1,1µM*,-9.3,0.794µM*,-1.2,19.5%
COc1ccc(Oc2ncc3nc(-c4cccs4)c(=O)n(C)c3n2)cc1,9.6%,x,-3.3%,x,x
CC[C@H](C)[C@H](NC(=O)[C@H](Cc1ccc(O)cc1)NC(=O)[C@H](CCCNC(=N)N)NC(=O)[C@H](CCCNC(=N)N)NC(=O)[C@H](CC(C)C)NC(=O)[C@H](CCC(N)=O)NC(=O)[C@@H](NC(=O)[C@H](CCC(=O)O)NC(=O)[C@H](Cc1ccc(O)cc1)NC(=O)[C@H](CCC(N)=O)NC(=O)[C@H](C)NC(=O)[C@H](CCCNC(=N)N)NC(=O)[C@H](CCC(N)=O)NC(=O)[C@H](CCC(=O)O)NC(=O)[C@H](Cc1cnc[nH]1)NC(=O)[C@@H](NC(=O)[C@H](C)NC(=O)[C@H](Cc1ccc(O)cc1)NC(=O)[C@H](CC(=O)O)NC(=O)CNC(=O)[C@@H]1CCCN1C(=O)[C@H](Cc1ccc(O)cc1)NC(=O)[C@H](CCSC)NC(=O)[C@@H]1CCCN1C(=O)[C@H](CCC(=O)O)NC(=O)[C@H](CC(C)C)NC(=O)[C@@H]1CCCN1C(=O)[C@H](C)N)[C@@H](C)O)[C@@H](C)O)C(=O)N[C@@H](CC(N)=O)C(=O)N[C@H](C(=O)N[C@@H](CC(C)C)C(=O)N[C@H](C(=O)N[C@@H](CCCNC(=N)N)C(=O)N1CCC[C@H]1C(=O)N[C@@H](CCCNC(=N)N)C(=O)N[C@@H](Cc1ccc(O)cc1)C(N)=O)[C@@H](C)O)[C@@H](C)O,6.1%,x,6.1%,x,x
CCC(=O)NC1=C(Cl)C(=O)C(NC(=O)CC)=C(Cl)C1=O,7.08µM*,-24.1,2.82µM*,x,-83.6%
SMILES,VP16 counter,Six1-Eya2 inh,RORg inh,CtBP-E1A inh,PKM2 activator
Fc1ccc(CNC(=S)Nc2ccccc2F)cc1,u,16.3,u,x,-1.2%
Cc1ccc(Oc2ncnc(N)c2[N+](=O)[O-])cc1C,-11.6%,-2.5,6.8%,13.6,-5.3%
COCc1ccc(CN2CCC(n3nccc3NC(=O)CCOc3ccccc3)CC2)o1,u,4.1,8.91µM*,-0.2,-0.5%
O=C(Cn1nnc(-c2ccccc2Cl)n1)N1CCN(S(=O)(=O)c2ccc(Cl)cc2)CC1,-3.5%,-0.8,41.9%,-2.2,7.94µM*
CCc1cc(-c2nnn(CCC3COCCO3)c2CC)ccc1-c1cn(Cc2ccccc2)nn1 (stereo not drawn),x,-3.4,x,-3.1,x
CCCCC(=O)NCCc1c(Cc2ccccc2)[nH]c2ccccc12,-20.9%,x,38.6%,x,x
COc1ccc(-c2nc3ccccc3n2Cc2ccccc2)cc1,u,-11.1,3.98µM*,-0.9,3.5%
O=C(Nc1nnc(CSCc2ccccc2F)s1)c1cccc([N+](=O)[O-])c1,5.01µM*,-2.8,4.47µM*,-11.4,21.6%
CC(Sc1n[nH]c(N)n1)C(=O)Nc1cccc(S(=O)(=O)N2CCOCC2)c1 (stereo not drawn),-9.7%,-9.5,10.1%,x,-0.8%
O=C(Cn1nnc(-c2ccccc2Cl)n1)N1CCCCC1,-2.2%,2.4,1.1%,4.5,0.2%
CCSc1nnc(NC(=O)c2ccccn2)s1,3.16µM*,-94.2*,2µM*,-91.4*,0.7%
COC(=O)C1=C(CS(=O)(=O)c2cc(OC)ccc2OC)NC(=O)NC1c1ccc(O)c(OC)c1 (stereo not drawn),-6.7%,4.9,-1.0%,2.7,-2.9%[0.46 µM]
CCCCNC(=O)c1ccc(Cn2c(=S)[nH]c3c([nH]c4ccc(OC)cc43)c2=O)cc1,17.8µM*,1.9,12.6µM*,3.0,-0.3%
COCCn1c(C)cc(C(=O)CSc2cc(C)c3ccc(OC)cc3n2)c1C,2.24µM*,-24.5,6.31µM*,u,20.6%
Fc1ccc(/C=N/NC(=S)Nc2ccc(Cl)cc2Cl)cc1,u,-4.6,u,2.7,-2.9%
CC(=O)N/C(=C\c1ccccc1)C(=O)OCC(=O)NC1CCS(=O)(=O)C1 (stereo not drawn),x,2.1,x,1.8,x
CCCCCCCCCCCCC[N+](C)(C)Cc1ccccc1,8.91µM*,x,u,x,x
O=C(NC(=S)N1CCN(c2nc(-c3ccccc3)cs2)CC1)c1cncc(Br)c1,0.224µM*,-12.8,0.224µM*,-18.0,1.0%
COc1cccc(-c2nc(NC3CCNCC3)c3ccccc3n2)c1,-12.1%,x,0.2%,x,x
Cc1ccn2c(=O)c(NC(=O)c3ccc(Br)o3)c(C)nc2c1,x,-2.6,x,6.5,x
C/C(=N\Nc1ccccc1)c1c(O)cc(C)oc1=O,-13.0%,7.2,9.6%,4.7,-1.2%
CC(C)C[C@H](NC(=O)CNC(=O)[C@@H]1CCCN1C(=O)[C@H](CCCNC(=N)N)NC(=O)[C@H](CC(=O)O)NC(=O)[C@@H](NC(=O)[C@H](CC(N)=O)NC(=O)[C@@H](NC(=O)[C@H](CC(=O)O)NC(=O)CNC(=O)[C@@H](NC(=O)[C@@H](NC(=O)[C@H](C)NC(=O)[C@@H](N)CCC(N)=O)[C@@H](C)O)C(C)C)C(C)C)[C@@H](C)O)C(=O)N[C@@H](CC(C)C)C(=O)N[C@@H](CC(=O)O)C(=O)N[C@@H](CC(C)C)C(=O)N[C@@H](CCCCN)C(=O)O,-9.6%,x,12.5%,x,x
CC(=O)Nc1ccc(NC(=O)C(C)Oc2ccc(Cl)cc2Cl)cc1 (stereo not drawn),18.9%,2.3,25.9%,x,4.3%
O=C(NCCCC1CCCC1)C1CCC(=O)N(Cc2ccc(Cl)cc2)C1 (stereo not drawn),-3.9%,1.4,-15.3%,-10.5,0.6%
CCn1nc(C)c(/C=N/NC(=S)Nc2ccc(Cl)cc2Cl)c1C,6.31µM*,-6.0,1.78µM*,0.0,-8.6%
Cc1ccc(S(=O)(=O)/N=C(/c2ccc(F)cc2)N2CCCCC2)cc1,-9.6%,5.8,-14.7%,0.5,-4.4%
